# High-throughput results from PubChem BioAssay.
# AmpC inh no detg = blocks E. coli AmpC beta-lactamase in detergent-free assay; AID 485341; AmpC nitrocefin hydrolysis, absorbance 480 nm, 0.0001% Triton; 0.52% of 330,000 active; Potency, µM (series often up to 57.1 µM), inactives show at the top dose activity change, negative = inhibition, actives largely listed as inhibitors;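 note: plate controls were no compound for no effect and no enzyme for full effect; nearly all actives have a fitted effect of over 20% in size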
#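 20 mM phosphate pH 7.0 + 0.01% (detergent screen) or 0.0001% Triton X-100; 5.3 nM AmpC reagent; cpd preinc 15 min RT; nitrocefin (800 uM stock) to start; A480 q20 s × 4 min; Activity was normalised to no-enzyme and no-compound control wells.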
# SARS PLpro yeast = blocks SARS-CoV papain-like protease in a yeast assay. Potency, µM (top dose mostly 32.9 µM), inactives show top-dose activity, positive = growth rescue, actives largely listed as activators. 0.19% of 330,000 active. S. cerevisiae expressing SARS-CoV PLpro, growth rescue; calls by dose curve; note: 0% is about no effect; nearly all actives have a fitted effect of over 55% in size
# Giardia FBPA inh-1 = inhibitors of Giardia lamblia fructose-1,6-bisphosphate aldolase | A8B2U2 | purified Giardia FBPA | Potency, µM (series often up to 59.6 µM), inactives show at the highest dose activity, negative = inhibition, actives largely listed as inhibitors | 0.71% of 290,000 active | AID 2451; note: % is set by controls: 0 for no effect and ±100 for the full control effect; nearly all actives have a fitted effect of over 55% in size
# Target sequence (A8B2U2 whole entry, looked up): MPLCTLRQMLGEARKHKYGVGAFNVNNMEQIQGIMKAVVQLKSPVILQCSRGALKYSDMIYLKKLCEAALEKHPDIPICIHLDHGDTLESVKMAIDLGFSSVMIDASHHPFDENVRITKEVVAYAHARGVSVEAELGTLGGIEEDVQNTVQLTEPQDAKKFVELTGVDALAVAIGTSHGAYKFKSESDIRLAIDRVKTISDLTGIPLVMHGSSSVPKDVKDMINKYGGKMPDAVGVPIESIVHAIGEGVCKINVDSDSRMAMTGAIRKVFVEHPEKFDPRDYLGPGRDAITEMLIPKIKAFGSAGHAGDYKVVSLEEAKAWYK
#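 Giardia FBPA (40 nM reagent) was preincubated 10 min at RT with compound (up to 57.5 uM final), then substrate plus GAPDH/TPI/NAD/arsenate coupling system with diaphorase/resazurin was added; resorufin fluorescence (525/598 nm) was read after 20 min.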
# AmpC detergent = AmpC beta-lactamase inhibition with detergent present. P00811. AmpC hydrolysis of nitrocefin, absorbance 480 nm, 0.01% Triton. Potency, µM (highest dose often 114 µM), without a hit: top-dose activity change, negative = inhibition, usual class: inhibitors. 0.041% of 370,000 active;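 note: 0% = no-compound wells and -100% = no-enzyme wells; nearly all actives have a fitted effect of over 25% in size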
#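 20 mM phosphate pH 7.0 + 0.01% (detergent screen) or 0.0001% Triton X-100; 5.3 nM AmpC reagent; cpd preinc 15 min RT; nitrocefin (800 uM stock) to start; A480 q20 s × 4 min; Activity was normalised to no-enzyme and no-compound control wells.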
# Giardia growth = inhibitors of Giardia lamblia growth; Giardia lamblia trophozoite growth inhibition; Potency, µM (titrated, usually from 57.5 µM), inactives show top-dose activity change, negative = inhibition, usual class: inhibitors; 5% of 1,500 active; shares compounds with Giardia FBPA inh-1;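 note: trophozoites exposed to compound for 48 h at 37 °C; % is set by controls: 0 for no effect and ±100 for the full control effect; nearly all actives have a fitted effect of over 70% in size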
# Mammal cell tox = mammalian cytotoxicity of Giardia aldolase inhibitor hits; 4% of 1,500 active; shares compounds with Giardia FBPA inh-1; Potency, µM (top dose mostly 57.5 µM), inactives show at the top dose viability change, negative = toxicity, most hits filed as inhibitors; mammalian cell viability counter-screen, qHTS;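 note: Chinese hamster ovary cells used as mammalian cytotoxicity surrogate; viability measured as cellular ATP by luminescence; compound exposure lasted 48 h before reading; % is set by controls: 0 for no effect and ±100 for the full control effect; nearly all actives have a fitted effect of over 60% in size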
# Giardia FBPA inh-2 = confirmation of Giardia fructose-bisphosphate aldolase inhibitors | shares compounds with Giardia FBPA inh-1 | purified Giardia aldolase enzyme activity, qHTS | Potency, µM (doses to about 57.5 µM), for the others: top-dose activity change, negative = inhibition, usual class: inhibitors | 5% of 1,500 active; note: % is set by controls: 0 for no effect and ±100 for the full control effect; nearly all actives have a fitted effect of over 45% in size
# Rabbit FBPA inh = selectivity test for Giardia aldolase inhibitors: rabbit aldolase. Potency, µM (top dose mostly 57.5 µM), for inactives: top-dose activity, negative = inhibition, hits mostly inhibitors. 4% of 1,500 active. shares compounds with Giardia FBPA inh-1. Rabbit muscle FBPA enzyme inhibition, selectivity counter-screen; note: % is set by controls: 0 for no effect and ±100 for the full control effect; nearly all actives have a fitted effect of over 60% in size
# Target sequence (P00883 whole entry, looked up): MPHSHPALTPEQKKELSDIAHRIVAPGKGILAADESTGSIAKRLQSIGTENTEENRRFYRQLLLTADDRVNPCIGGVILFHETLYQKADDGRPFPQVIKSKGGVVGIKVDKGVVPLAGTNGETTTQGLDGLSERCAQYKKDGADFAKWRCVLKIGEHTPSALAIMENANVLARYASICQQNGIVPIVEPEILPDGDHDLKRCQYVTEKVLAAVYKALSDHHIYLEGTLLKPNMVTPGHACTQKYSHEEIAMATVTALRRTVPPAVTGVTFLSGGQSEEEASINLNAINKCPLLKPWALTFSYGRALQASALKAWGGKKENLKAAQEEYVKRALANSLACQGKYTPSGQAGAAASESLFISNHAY
# GAPDH counter = GAPDH inhibition flagged for Giardia aldolase hits; shares compounds with Giardia FBPA inh-1; GAPDH coupling enzyme counterscreen, biochemical, qHTS; Potency, µM (titrated, usually from 57.5 µM), for the others: at the highest dose activity change, negative = inhibition, most hits filed as inhibitors; 6% of 1,500 active; note: % is set by controls: 0 for no effect and ±100 for the full control effect; nearly all actives have a fitted effect of over 55% in size
# * = called active by the depositor; ? = inconclusive; · = no result given; [ ] = another dose, or the depositor's remark. Rows were chosen to be rich in hits. Some 1.1% of all compounds tested hit in one or more screens of this group. Unless noted, calls come from the whole dose curve; as a rule, active = well fitted curve in the direction sought with a large enough effect; inconclusive = small, poorly fitted or top-dose-only effect, or another doubt; inactive = no such curve, though single readings can be large; an effect the other way counts as inactive or inconclusive. Potency is the fitted concentration of half-maximal effect.
SMILES,AmpC inh no detg,SARS PLpro yeast,Giardia FBPA inh-1,AmpC detergent,Giardia growth,Mammal cell tox,Giardia FBPA inh-2,Rabbit FBPA inh,GAPDH counter
COc1ccc(-c2nnc3n2N=C(c2ccc(OC)c(OC)c2)CS3)cc1,·,·,4.2%,·,·,·,·,·,·
O=C(Nc1nccs1)c1cn2ccccc2n1,-19.3%,-1.9%,14.1µM*,4.4%,?,20µM*,-7.2%,-2.7%,1.1%
COC(=O)c1sccc1NC(=O)Nc1ccc(C)c(C)c1,-59.2%,-15.4%,·,-1.7%,·,·,·,·,·
COc1cccc(N=Nc2c(C)[nH]n(-c3ccccc3)c2=O)c1,-26.9%,-4.3%,3.55µM*,?,-15.9%[38.3 µM],-2.9%,-10.7%,4.6%,-5.0%
CN(CCOc1ccccc1)CC(=O)Nc1ccc(Cl)cc1[N+](=O)[O-],4.4%,-15.4%,22.3µM*,-7.8%,?,3.4%,1.7%,-1.5%,12.8%
CCC(=O)OC1c2ccccc2C(=O)N1Cc1ccccc1 (configuration not stated),2.9%,2.3%,2.9%,-13.1%,·,·,·,·,·
CC(C)(C)OC(=O)NS(=O)(=O)NCc1ccco1,·,·,1.6%,·,·,·,·,·,·
O=C(/C=C/c1cccs1)Nc1nc(-c2ccccc2)cs1,-27.0%,-0.6%,-11.9%,-5.7%,·,·,·,·,·
Cc1ccc(NC(=O)CNCc2ccccc2Cl)cc1S(=O)(=O)N(C)C,8.5%,-1.3%,22.4µM*,-5.4%,?,-5.6%,5.6%,1.6%,2.0%
Cn1c(=O)c2c(SCC(=O)N3CCOCC3)nc(CC(C)(C)C)nc2n(C)c1=O,-13.7%,0.8%,-2.1%,-3.1%,·,·,·,·,·
COc1ccc(OCCN(C)CC(=O)Nc2c(C)cccc2C)cc1,10.7%,0.4%,14.1µM*,-0.4%,-9.6%[10.4 µM],11.2%,6.0%,1.2%,11.0%
Cc1ccc(Cl)cc1N1CCN(S(=O)(=O)c2ccc3c(c2)C(C(C)C)C(=O)N3)CC1 (configuration not stated),·,·,·,24.4%,·,·,·,·,·
O=C(O)CCCNc1cc(N2CCN(C(=O)c3ccco3)CC2)c2noc3c2c1C(=O)c1ccccc1-3,46.7%,-13.8%,3.55µM*,0.6%,?,-18.0%,?,?,?
O=[N+]([O-])c1ccc(S(=O)(=O)N2CCN(Cc3ccco3)CC2)cc1,-0.5%,1.2%,·,-5.2%,·,·,-5.0%,-7.7%,5.4%
Cc1cnc(C(=O)Nc2nccs2)cn1,-5.7%,2.8%,19.9µM*,-8.7%,-9.0%,17.8%,2.6%,1.8%,10.7%
CC(=O)N(C)c1ccc(N=Nc2c(C)[nH]n(-c3ccccc3)c2=O)cc1,99.0%,-4.1%,4.47µM*,-15.6%,19.2%,0.3%,5.3%,5.3%,15.1%
O=C1NC(=O)C(Nc2cccc3ccccc23)S1 (configuration not stated),-23.6%,-18.9%,3.8%,3.8%,·,·,·,·,·
Cc1ccc(C(=O)CSc2nc(-c3ccccc3)ccc2C#N)cc1,-30.9%,-22.7%,2.5%,-11.5%,·,·,·,·,·
O=C(NNC(=S)NC(=O)c1ccccc1[N+](=O)[O-])c1ccccc1,-19.8%,6.0%,0.2%,2.5%,·,·,·,·,·
C=C1C[C@@]23C[C@@]1(O)CC[C@@H]2[C@]12C=C[C@@H](O)[C@](C)(C(=O)O1)[C@@H]2[C@@H]3C(=O)O,·,·,5.9%,·,·,·,·,·,·
NNC(=O)c1cn2ccccc2n1,-8.3%,3.0%,-29.9%,-5.8%,·,·,·,·,·
CCOc1ccc(-n2c(O)c(N=Nc3c(C)n(C)n(-c4ccccc4)c3=O)c(=O)[nH]c2=O)cc1,-20.9%,1.4%,15.8µM*,-3.9%,?,7.5%,1.8%,-14.4%,-13.3%
CCCn1cnc2c(=S)nc(N)[nH]c21,-11.5%,0.6%,4.46µM*,-5.8%,1.5%[38.3 µM],-1.6%,?,1.7%,-14.6%
CCOC(=O)C(C)/C(C)=N\Nc1ccc([N+](=O)[O-])cc1[N+](=O)[O-] (configuration not stated),-10.4%,-0.8%,2.0%,2.1%,·,·,·,·,·
CCCCCn1cnc2c(=S)nc(N)[nH]c21,-14.5%,0.8%,2.81µM*,2.0%,96.8%,-9.1%,2.7%,3.4%,12.7%
CCC1(C)Cc2c(C#N)c(N)sc(=S)c2CO1 (configuration not stated),-18.0%,-12.8%,2.23µM*,-8.6%,6.3%[10.4 µM],-5.6%,-17.0%,-6.3%,-13.3%
COC(=O)c1cc(OC)c(OC)cc1NC(=S)NC(=O)c1ccco1,0.0%,-2.0%,12.6µM*,2.5%,17.8%,-16.0%,0.1%,3.4%,13.5%
C[C@H](NC(=O)CNC(=O)[C@@H](NC(=O)[C@H](Cc1ccccc1)NC(=O)CNC(=O)CNC[C@@H](N)Cc1ccccc1)[C@@H](C)O)C(=O)N[C@@H](CCCN=C(N)N)C(=O)N[C@@H](CCCCN)C(=O)N[C@@H](CO)C(=O)N[C@@H](C)C(=O)N[C@@H](CCCN=C(N)N)C(=O)N[C@@H](CCCCN)C(N)=O,·,·,4.0%,·,·,·,·,·,·
CC(OC(=O)c1cccc(-n2cnnn2)c1)C(=O)NCc1ccccc1 (configuration not stated),-12.2%,2.7%,·,-19.9%,·,·,·,·,·
